S16 F2sN tox: S16 Schwann cell cytotoxicity; S16 Pmp22-F2sN Schwann cells viability, CellTiter-Glo, 24 h; Potency, µM (highest dose often 57.5 µM), for inactives: top-dose activity change, negative = cytotoxicity, most hits filed as cytotoxic; hit rate 0.48% among 43,000; AID 1508642; further: potency means the concentration at half of the fitted maximal effect; on the % scale 0 is the no-effect control and ±100 the full control effect; nearly all actives have a fitted effect of over 65% in size
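Rat S16 Schwann reporter line, 24 h treatment with library compounds delivered at 23 nL per well. Cell viability by CellTiter-Glo luminescence.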
p53null 32C tox: selectivity test: cytotoxicity in p53 null cells, permissive temperature. AID 903. H1299-neo p53 null cells, ATP luminescence, 24 h, 32C. Potency, µM (doses to about 46.1 µM), for the others: at the top dose activity change, negative = cytotoxicity, most hits filed as cytotoxic. hit rate 0.62% among 55,000;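 further: potency means the concentration at half of the fitted maximal effect; 0% = DMSO only and -100% = full killing by 100 µM tamoxifen; nearly all actives have a fitted effect of over 55% in size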
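We seeded p53-null H1299-neo cells, incubated them overnight at 37C, and added compounds across a range up to 46 uM. After 24 hours at 32C, ATP reagent was applied for 20 min at room temperature and luminescence recorded.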
pS6 MEF inh: mTORC1 pathway inhibition measured by phospho-rpS6; hit rate 0.78% among 44,000; Potency, µM (highest dose often 38.3 µM), without a hit: top-dose activity change, negative = inhibition, actives largely listed as inhibitors; AID 493208; Tsc2-/- p53-/- MEF, phospho-rpS6 immunofluorescence/PI, 24 h;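 further: potency means the concentration at half of the fitted maximal effect; plate controls were DMSO for no effect and rapamycin for full effect; nearly all actives have a fitted effect of over 50% in size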
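Cell-based qHTS: Tsc2-/- p53-/- MEF, 24 h cpd, 37 °C; fix/perm, anti-phospho-S6 Alexa-488 + PI; Acumen 488 nm scan; pS6/PI ratio, % positive cells; rapamycin 7.5 nM = inhibition ref; PI count = viability.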
p53null 39C tox: kills p53 null cells at the nonpermissive temperature | H1299 p53-null (neo) cells, 39C, ATPlite viability, 24 h | Potency, µM (doses to about 46.1 µM), without a hit: top-dose activity, negative = cell killing, most hits filed as cytotoxic | hit rate 0.97% among 55,000 | AID 904;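 further: potency means the concentration at half of the fitted maximal effect; 0% = DMSO only and -100% = full killing by 100 µM tamoxifen; nearly all actives have a fitted effect of over 50% in size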
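Concentration-response (up to 46 uM) was run for 24 h at the nonpermissive 39C on H1299-p53A138V or H1299-neo cells. ATP content was measured with ATPlite luminescence. AC50 values were Hill-modeled after normalizing between DMSO and 100 uM tamoxifen killing.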
PMP22 txn: PMP22 gene transcription modulation. S16 Pmp22-F2sN Schwann cells (luciferase reporters placed in the Pmp22 gene), FLuc/NLuc coincidence luminescence, 24 h. Potency, µM (highest dose often 57.5 µM), inactives show at the highest dose activity change, negative = inhibition, usual class: inhibitors. hit rate 2% among 43,000; active means clear falling dose curves in both reporters; inconclusive means both reporters move, but less clearly or upward; inactive means either reporter flat; the % is the NLuc reporter signal; further: potency means the concentration at half of the fitted maximal effect; on the % scale 0 is the no-effect control and ±100 the full control effect
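S16(c9) Schwann cells with FLuc/NLuc coincidence reporter in the Pmp22 3' UTR; compounds pin-transferred, 24 h at 37C. Dual-luciferase read: FLuc first, then NLuc after Stop&Glo, each 10 min at room temperature.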
OvCa metastasis: ovarian cancer metastasis inhibition, 3D TME model; SKOV3ip1-GFP adhesion/invasion on 3D omental model, fluorescence; Potency, µM (series often up to 45.8 µM), for the others: at the highest dose activity change, negative = inhibition, most hits filed as inhibitors; hit rate 0.1% among 46,000; AID 1963576;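 further: potency means the concentration at half of the fitted maximal effect; plate controls were DMSO wells for no effect and tomatine positive control wells for full effect; nearly all actives have a fitted effect of over 65% in size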
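qHTS, 4-pt dose (0.36-46 umol/L); SKOV3ip1-GFP, 1,200 cells/well, no FBS; primary omental fibroblast/mesothelial co-culture 48 h pre-grown; 2 h RT + 16 h 37 C; PBS wash, 4% PFA; GFP count 488/509 nm.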
NLuc saturating: inhibits NanoLuc at saturating substrate, PMP22 counter-screen; Secreted NLuc enzyme (filtered S16 cell medium), Nano-Glo luminescence; hit rate 4% among 690; shares compounds with PMP22 txn; AID 1508638; Potency, µM (series often up to 57.5 µM), for inactives: at the highest dose activity change, negative = inhibition, usual class: inhibitors; further: potency means the concentration at half of the fitted maximal effect; on the % scale 0 is the no-effect control and ±100 the full control effect
NLuc Km ctr: counter-screen for PMP22 expression modulators: NanoLuc inhibition at Km. shares compounds with PMP22 txn. secreted NLuc enzyme, coelenterazine luminescence, Km conditions. Potency, µM (titrated, usually from 57.5 µM), for inactives: at the top dose activity change, negative = inhibition, actives largely listed as inhibitors. hit rate 5% among 690; further: potency means the concentration at half of the fitted maximal effect; on the % scale 0 is the no-effect control and ±100 the full control effect
FLuc ctr PMP22: inhibits firefly luciferase, PMP22 counter-screen. shares compounds with PMP22 txn. purified P. pyralis FLuc, luminescence, 10 min. Potency, µM (top dose mostly 57.5 µM), inactives show at the top dose activity, negative = inhibition, hits mostly inhibitors. 690 tested, under 10 active. AID 1508640; further: % of control where 0% means no effect
Target sequence (P08659 whole entry, looked up): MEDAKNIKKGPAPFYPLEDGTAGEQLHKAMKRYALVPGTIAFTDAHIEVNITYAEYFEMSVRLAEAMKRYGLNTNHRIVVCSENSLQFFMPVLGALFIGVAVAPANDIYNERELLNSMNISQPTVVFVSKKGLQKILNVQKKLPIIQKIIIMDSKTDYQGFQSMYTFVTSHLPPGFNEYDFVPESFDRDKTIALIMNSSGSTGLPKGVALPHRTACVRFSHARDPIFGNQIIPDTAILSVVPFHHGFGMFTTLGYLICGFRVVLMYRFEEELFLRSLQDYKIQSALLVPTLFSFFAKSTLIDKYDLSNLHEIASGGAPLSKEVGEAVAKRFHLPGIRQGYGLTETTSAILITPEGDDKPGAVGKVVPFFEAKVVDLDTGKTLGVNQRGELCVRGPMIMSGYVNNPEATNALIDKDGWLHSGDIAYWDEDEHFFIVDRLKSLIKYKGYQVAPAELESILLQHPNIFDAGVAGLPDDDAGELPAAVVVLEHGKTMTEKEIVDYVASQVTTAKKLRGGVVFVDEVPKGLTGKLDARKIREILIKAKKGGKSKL
S16 viab conf: S16 Schwann cell cytotoxicity, confirmatory | shares compounds with PMP22 txn | S16 Schwann cells viability, CellTiter-Glo ATP luminescence, 24 h | Potency, µM (titrated, usually from 57.5 µM), inactives show at the top dose activity change, negative = viability loss, usual class: cytotoxic | hit rate 7% among 690; further: potency means the concentration at half of the fitted maximal effect; on the % scale 0 is the no-effect control and ±100 the full control effect
PMP22 txn conf: PMP22 transcription modulation, confirmatory; shares compounds with PMP22 txn; S16 Schwann cells Pmp22-F2sN, dual luciferase, 24 h; Potency, µM (titrated, usually from 57.5 µM), for the others: at the top dose activity change, negative = inhibition, usual class: inhibitors; hit rate 22% among 690; AID 1508646; active means clear falling dose curves in both reporters; inconclusive means both reporters move, but less clearly or upward; inactive means either reporter flat; the % is the FLuc reporter signal; further: potency means the concentration at half of the fitted maximal effect
PMP22 prot conf: rat PMP22 protein level modulation, confirmatory. 95 tested, under 10 active. S16 Schwann cells Pmp22-HiBiT, luminescence, 48 h. AID 1508647. shares compounds with PMP22 txn. Potency, µM (doses to about 27.9 µM), for inactives: top-dose activity change, negative = inhibition, hits mostly inhibitors
Active calls of the source: *; i = inactive; ? = inconclusive; · = no result given. A selection: hits, their analogues and other compounds. The true share with any hit is near 3.1%. Unless noted, the call rests on the fitted dose curve; in most records, active means well fitted curve in the direction sought with a large enough effect; inconclusive means small, poorly fitted or top-dose-only effect, or another doubt; inactive means no such curve, though single readings can be large; an effect the other way counts as inactive or inconclusive.

SMILES | S16 F2sN tox | p53null 32C tox | pS6 MEF inh | p53null 39C tox | PMP22 txn | OvCa metastasis | NLuc saturating | NLuc Km ctr | FLuc ctr PMP22 | S16 viab conf | PMP22 txn conf | others
CS[C@H]1SC[C@@H]2C(=O)N(C)[C@H](C(C)C)C(=O)OC[C@H](NC(=O)c3cnc4ccccc4n3)C(=O)N[C@H](C)C(=O)N(C)[C@@H]1C(=O)N(C)[C@H](C(C)C)C(=O)OC[C@H](NC(=O)c1cnc3ccccc3n1)C(=O)N[C@H](C)C(=O)N2C | · | · | · | · | · | 5% | · | · | · | · | ·
Cc1ccc(C(=O)CSc2nc3cc(C(=O)NC4CCCC4)ccc3c(=O)n2CC2CCCO2)cc1 (centres undefined) | ? | -14% | 6% | -11% | 24% | i | · | · | · | · | ·
COc1cc(C(C)=O)ccc1OCCCN1CCC(c2noc3cc(F)ccc23)CC1 | · | · | · | · | · | 11% | · | · | · | · | ·
C1Cc2[nH]nc(-c3nn[nH]n3)c2C1 | · | · | · | · | · | -7% | · | · | · | · | ·
CCOc1ccc(C(=O)c2cnc3ccc(Cl)cc3c2S(=O)(=O)c2ccc(C)cc2)cc1 | -23% | 10% | -3% | 8% | 14µM* | 7% | -17% | 5% | 0% | 15% | 19µM* | PMP22 prot conf=31%
COC(=O)[C@@H]1[C@H]2C[C@@H]3c4[nH]c5ccccc5c4CCN3C[C@@H]2CC[C@@H]1O | · | · | · | · | · | 5% | · | · | · | · | ·
COC(=O)c1c(-c2ccc(Cl)cc2)noc1N1CCN(c2cccc(C(F)(F)F)c2)CC1 | ? | -18% | ? | 15% | 5.4µM* | ? | -1% | -3% | 1% | ? | 16µM* | PMP22 prot conf=84%
CC(C)OCCCNc1ncnc2sc3c(c12)CCCC3 | -10% | -3% | -20% | -8% | 14µM* | i | -3% | -3% | -9% | -7% | -6%
CC(C)N(CC[C@H](c1ccccc1)c1cc(CO)ccc1O)C(C)C | · | · | · | · | · | 17% | · | · | · | · | ·
C=C1C[C@@]2(O)O[C@@]3(C[C@H]2C(C)C)[C@H](C)CC[C@H]13 | · | · | · | · | · | 2% | · | · | · | · | ·
Cc1cccc(CCNC(=O)c2ccc3c(c2)nc2n3CCOC2)c1 | 25% | ? | -15% | ? | 13% | 3% | · | · | · | · | ·
